# Autofluor counter = counter-screen for toxin protease inhibitors: compound fluorescence; hit rate 3.1% among 360,000; compound autofluorescence counterscreen, microsphere flow cytometry; active compounds read high; fluorescence intensity (concentration not given with the values); AID 624483; in the data active = fluorescence intensity above about 16000; inconclusive = no clear call, values can overlap the other calls
# VHR inh abs = VHR1 phosphatase inhibitors, primary screen, biochemical, absorbance, uHTS; hit rate 0.52% among 290,000; AID 1654, 2009; Dual specificity protein phosphatase 3 (Homo sapiens), P51452; inhibition, % at 13.3 µM; recombinant VHR phosphatase, pNPP absorbance; in the data active = inhibition above about 50%
# BoNT-F LC inh = BoNT/F light chain protease inhibitors, primary screen, biochemical, flow cytometry, MLPCN library | Botulinum neurotoxin type F light chain protease (Clostridium botulinum) | Multiplex microsphere protease cleavage assay | inhibition, % at 10 µM | hit rate 0.22% among 360,000; in the data active = inhibition above about 35%, passing the limit was not always enough; inconclusive = no clear call, values can overlap the other calls; note: plate controls were buffer without enzyme for full effect and enzyme alone for no effect
# BoNT-A LC inh2 = BoNT/A light chain protease inhibitors, primary screen, biochemical, flow cytometry, MLPCN library; hit rate 0.17% among 360,000; inhibition, % at 10 µM; multiplex microsphere protease substrate cleavage; AID 588499, 2011; note: plate controls were buffer without enzyme for full effect and enzyme alone for no effect
# 3CLpro inhibitor = SARS-CoV 3CLpro protease inhibitors, primary screen, biochemical, quenched FRET | Replicase polyprotein 1ab (Severe acute respiratory syndrome coronavirus), P0C6X7 | recombinant SARS-CoV 3CLpro, quenched FRET peptide cleavage | inhibition, % at 6 µM | hit rate 0.14% among 290,000; in the data active = inhibition above about 12%
# Anthrax LF inh2 = Bacillus anthracis LF protease inhibitors, primary screen, biochemical, multiplex microsphere, MLPCN library; multiplex microsphere protease cleavage assay; AID 588501, 2011; Lethal factor (Bacillus anthracis), P15917; hit rate 0.12% among 360,000; inhibition, % at 10 µM; note: plate controls were buffer without enzyme for full effect and enzyme alone for no effect
# Target sequence (P15917 whole entry, looked up): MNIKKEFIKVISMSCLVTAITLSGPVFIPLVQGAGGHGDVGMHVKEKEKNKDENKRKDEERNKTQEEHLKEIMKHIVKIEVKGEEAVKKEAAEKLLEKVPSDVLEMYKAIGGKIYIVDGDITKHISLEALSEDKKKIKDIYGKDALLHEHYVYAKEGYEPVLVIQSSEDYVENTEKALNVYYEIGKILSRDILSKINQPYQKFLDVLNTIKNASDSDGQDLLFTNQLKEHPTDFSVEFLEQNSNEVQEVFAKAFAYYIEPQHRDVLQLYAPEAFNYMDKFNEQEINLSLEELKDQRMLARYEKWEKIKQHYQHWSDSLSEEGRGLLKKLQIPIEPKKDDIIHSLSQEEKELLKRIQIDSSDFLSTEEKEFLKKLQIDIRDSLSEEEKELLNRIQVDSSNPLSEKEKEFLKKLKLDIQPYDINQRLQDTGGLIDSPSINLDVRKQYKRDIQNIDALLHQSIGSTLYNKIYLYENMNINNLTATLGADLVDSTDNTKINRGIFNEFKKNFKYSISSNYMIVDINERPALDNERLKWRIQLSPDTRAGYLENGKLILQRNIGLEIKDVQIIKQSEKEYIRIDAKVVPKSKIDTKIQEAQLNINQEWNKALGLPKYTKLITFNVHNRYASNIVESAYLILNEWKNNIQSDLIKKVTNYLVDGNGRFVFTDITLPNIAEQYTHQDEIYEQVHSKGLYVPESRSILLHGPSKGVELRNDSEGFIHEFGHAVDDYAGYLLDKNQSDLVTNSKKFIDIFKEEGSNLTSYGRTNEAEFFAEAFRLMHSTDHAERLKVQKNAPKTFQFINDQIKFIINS
# Numbers without * were called inactive; ? = inconclusive; · = no result shown. Compounds with a hit are over-represented: about 3.9% of the library has one in this group of screens. Cut-off read from the data, not from the text of the source, unless noted: active = inhibition above about 30%; inconclusive = no clear call, values can overlap the other calls; inactive = below that.
SMILES,Autofluor counter,VHR inh abs,BoNT-F LC inh,BoNT-A LC inh2,3CLpro inhibitor,Anthrax LF inh2
CC(c1cccs1)N(C(=O)Nc1ccccc1)C1CCCCC1 (stereo not drawn),21824*,-19,3,1,-2,0
COC(CNC(=O)C1CC(=O)N(CCc2ccccc2)C1)OC (stereo not drawn),20271*,0,-2,-2,-1,1
CCCCc1cc(=O)oc2cc(OC(C)C(=O)NCCN3CCOCC3)c(Cl)cc12 (stereo not drawn),4094,4,2,0,-1,-2
COc1ccc(Oc2cnc3ccccc3n2)cc1,2240,8,8,0,4,-1
CC1=C([N+](=O)[O-])C(c2ccccc2Cl)NC(=O)N1 (stereo not drawn),3678,18,4,1,-5,-5
CC(NC(=O)c1ccccc1)C(=O)NNC(=O)c1ccccc1Cl (stereo not drawn),6273,·,-7,1,·,0
CS(=O)(=O)c1ccc(Cl)c(NC(=O)CSc2n[nH]c(-c3cccs3)n2)c1,7891,·,2,0,·,-1
COc1cc(C)nc(NC(=S)N(C)C(=O)c2ccccc2)n1,·,32,·,·,0,·
O=C(NN=C1CCCC1)c1cccc(Br)c1,3198,54*,15,2,-2,6
CC(C)(C)C1CCc2onc(C(=O)NC3CCCC3)c2C1 (stereo not drawn),21049*,27,-6,-3,-1,-2
CCCCN1CNC(=S)N(c2ccccc2OCC)C1,7728,16,11,1,-2,-2
COc1cc(N/C(N)=N/c2nc(C)cc(C)n2)c(OC)cc1Cl,2205,15,4,1,2,0
O=C(CCN1C(=O)/C(=C/c2ccccc2)SC1=S)NNC(=O)c1cccnc1,2471,-7,2,0,4,-1
CCOc1cccc2cc(C(=O)NCc3cccnc3)c(=O)oc12,22159*,16,3,?,-2,-14
COc1cc(-c2coc3c(C(=O)NC4CCCCC4)cccc23)ccc1O,3970,·,6,0,·,0
CC(C)C[C@@]12C(=O)N(c3cccc(F)c3)C(=O)N1[C@H](c1ccc(F)cc1)[C@@H]1C(=O)N(C3CCCCC3)C(=O)[C@@H]12,3596,·,-9,-1,·,-4
O=C(COc1ccc(Br)cc1CO)Nc1ccccc1,10580,18,-1,0,0,0
CC(C)Cc1cc(C(=O)NCc2cccnc2)no1,5597,11,10,0,-4,-10
O=C(O)c1ccc2c(c1)C(=O)N(c1cccc(-c3nc4ccccc4s3)c1)C2=O,2664,123*,-2,0,-2,-4
CC(C)c1ccc(O)c(NC(=O)c2cccnc2)c1,20393*,18,-1,-1,-1,-2
COC(=O)c1cn(C(=O)c2ccccc2F)nc1N,21604*,-10,6,4,-6,1
CC(=O)Nc1ccc(S(=O)(=O)N(C)c2ccc(OCC(=O)NCCc3ccccc3F)cc2)cc1,2985,·,0,0,·,5
O=C(O)CCC(=O)NNC(=O)CCC1CCCCC1,2042,-2,1,-1,-1,2
O=C(CCc1ccccc1)NNC(=O)Nc1ccc(F)c(Cl)c1,5744,19,-5,3,-1,3
Cc1ccc(NC(=O)Cn2cnc3sc(C(=O)NCc4ccco4)c(C)c3c2=O)cc1Cl,21778*,23,4,4,1,-6
SMILES,Autofluor counter,VHR inh abs,BoNT-F LC inh,BoNT-A LC inh2,3CLpro inhibitor,Anthrax LF inh2
CN(c1ccccc1)C(c1ccc(F)cc1)c1nnnn1CC1CCCO1 (stereo not drawn),16681*,-8,-2,0,2,-1
C(=N\N1CCOCC1)/c1ccsc1,2903,57*,13,-1,-3,7
CCOC(=O)C1(CC)NC(c2ccc(OC)cc2OC)C2C(=O)N(C)C(=O)C21 (stereo not drawn),4198,15,-1,0,-6,-1
Clc1ccc(-c2nnc3n2CCCC3)cc1,21835*,19,-1,0,-6,1
O=S(=O)(NCc1ccccc1)c1ccc(Cl)cc1,3948,-4,13,0,1,1
Cn1cnc(S(=O)(=O)N2CCN(c3cccc(C(F)(F)F)c3)CC2)c1,6114,50*,0,1,0,-2
O=C(CSc1nnnn1-c1ccccc1)N1CCc2ccccc21,9943,-3,-3,0,1,-2
Nc1ncc2[nH]c(N)nc2n1,4222,·,4,0,·,0
CC(=NNC(=S)N1CCN(c2ccccn2)CC1)c1nccs1,3551,·,30,16,·,31*
Cc1scc(C(=O)NCc2ccco2)c1-c1ccccc1,20412*,7,4,5,-3,-3
Cc1ccc(S(=O)(=O)N2CCC[C@H]2C(=O)Nc2ccccc2C)cc1,3349,·,3,0,·,-12
Cc1cccc(NC(=O)CCC2CCN(C(=O)c3ccc(C)s3)CC2)c1,5105,60*,6,0,1,0
O=C(NCCCN1CCN(Cc2ccccc2)CC1)C1CCN(S(=O)(=O)N2CCC3(CC2)OCCO3)CC1,21569*,15,23,-5,-4,4
COc1ccc(CCNC(=O)Cn2nnc(-c3ccc(N4CCOCC4)cc3)n2)cc1OC,10812,15,9,0,-5,-5
COc1cccc(/C=c2/s/c(=C(\C#N)C(=O)N3CCOCC3)n(-c3ccccc3)c2=O)c1,20549*,13,5,?,4,-7
Cc1ccc(N2C3=C(C(=O)CC(C)(C)C3)C(c3cn(C)nc3C)C3=C2CC(C)(C)CC3=O)cc1,20845*,·,-14,29,·,12
COCCn1c(-c2ccc(Cl)cc2)nc2oc3cc(OC)ccc3c(=O)c2c1=O,6669,16,-8,-1,3,-4
COc1ccccc1N1CC(C(=O)OCC(=O)c2ccc(F)cc2)CC1=O (stereo not drawn),23806*,-12,-1,0,1,-6
COCCNC(=O)c1noc2c1CCc1cc(OC)ccc1-2,9948,-10,-1,-1,4,-1
CN(C)C(=O)CSc1nnc(-c2ccco2)n1-c1ccccc1,3575,·,1,-1,·,12
CCOC(=O)CNc1nc(C(C)(C)C)nc2c1nnn2Cc1ccccc1Cl,23473*,12,-2,-1,-9,-2

# Compound activity from PubChem BioAssay.
